The results in this text go back to publication PMC3919609, “Deep sequencing of large library selections allows computational discovery of diverse sets of zinc fingers that bind common targets”.

Common to all, as to assay: Zn; 100 nM beta-estradiol; yeast GFP reporter, 12 h induction, 3 biological replicates
The target in experiment [1] is Zif268 (Egr1) fingers 1-3 (Mus musculus, UniProt P08046 333-418). Conditions: dsDNA, one strand shown.
Experiment [2] has as its target RA three-finger array, finger 2 TSYNLTR (synthetic construct (mouse Zif268 …, UniProt P08046 333-418, E352N;T354R;R355A;R377T;D379Y;H380N;T383R;D407A;E408N;R409L;K410V)). Conditions: tags: estrogen receptor LBD - VP16 fusion (left out); vector residues GT and GS kept at the ends; dsDNA, one strand shown.
Experiment [3] has as its target RA three-finger array, finger 2 RADNLTE (synthetic construct (mouse Zif268 …, UniProt P08046 333-418, E352N;T354R;R355A;S378A;H380N;T383E;D407A;E408N;R409L;K410V)). Conditions: tags: estrogen receptor LBD - VP16 fusion (left out); vector residues GT and GS kept at the ends; dsDNA, one strand shown.
For experiment [4], the target named is RA three-finger array, finger 2 TSWNLRS (synthetic construct (mouse Zif268 …, UniProt P08046 333-418, E352N;T354R;R355A;R377T;D379W;H380N;T382R;T383S;D407A;E408N;R409L;K410V)). Conditions: tags: estrogen receptor LBD - VP16 fusion (left out); vector residues GT and GS kept at the ends; dsDNA, one strand shown.
The target of experiment [5] is RA three-finger array, finger 2 ASSNLRA (synthetic construct (mouse Zif268 …, UniProt P08046 333-418, E352N;T354R;R355A;R377A;D379S;H380N;T382R;T383A;D407A;E408N;R409L;K410V)). Conditions: tags: estrogen receptor LBD - VP16 fusion (left out); vector residues GT and GS kept at the ends; dsDNA, one strand shown.
For experiment [6], the target named is RA three-finger array, finger 2 RSGNLRS (synthetic construct (mouse Zif268 …, UniProt P08046 333-418, E352N;T354R;R355A;D379G;H380N;T382R;T383S;D407A;E408N;R409L;K410V)). Conditions: tags: estrogen receptor LBD - VP16 fusion (left out); vector residues GT and GS kept at the ends; dsDNA, one strand shown.
The target of experiment [7] is RA three-finger array, finger 2 QSGNLKS (synthetic construct (mouse Zif268 …, UniProt P08046 333-418, E352N;T354R;R355A;R377Q;D379G;H380N;T382K;T383S;D407A;E408N;R409L;K410V)). Conditions: tags: estrogen receptor LBD - VP16 fusion (left out); vector residues GT and GS kept at the ends; dsDNA, one strand shown.
In experiment [8] the target is RA three-finger array, finger 2 RSDNLTR (synthetic construct (mouse Zif268 …, UniProt P08046 333-418, E352N;T354R;R355A;H380N;T383R;D407A;E408N;R409L;K410V)). Conditions: tags: estrogen receptor LBD - VP16 fusion (left out); vector residues GT and GS kept at the ends; dsDNA, one strand shown.
The target of experiment [9] is RA three-finger array, finger 2 DSSNLRS (synthetic construct (mouse Zif268 …, UniProt P08046 333-418, E352N;T354R;R355A;R377D;D379S;H380N;T382R;T383S;D407A;E408N;R409L;K410V)). Conditions: tags: estrogen receptor LBD - VP16 fusion (left out); vector residues GT and GS kept at the ends; dsDNA, one strand shown.
In experiment [10] the target is RA three-finger array, finger 2 HSSNLTH (synthetic construct (mouse Zif268 …, UniProt P08046 333-418, E352N;T354R;R355A;R377H;D379S;H380N;T383H;D407A;E408N;R409L;K410V)). Conditions: tags: estrogen receptor LBD - VP16 fusion (left out); vector residues GT and GS kept at the ends; dsDNA, one strand shown.
For experiment [11], the target named is RA three-finger array, finger 2 QSGNLTE (synthetic construct (mouse Zif268 …, UniProt P08046 333-418, E352N;T354R;R355A;R377Q;D379G;H380N;T383E;D407A;E408N;R409L;K410V)). Conditions: tags: estrogen receptor LBD - VP16 fusion (left out); vector residues GT and GS kept at the ends; dsDNA, one strand shown.

On to GCGTGGGAG, for which, in [1], the binding signal is 0.755 mean GFP / mean GFP of Zif268 on its consensus site.
Same read-out and setting: under GCGTGGGCC stands 0.147 mean GFP / mean GFP of Zif268 on its consensus site.
Take GAGCAGAAG: the binding signal is 0.098 mean GFP / mean GFP of Zif268 on its consensus site in experiment [2]; 0.267 ± 0.016 mean GFP / mean GFP of Zif268 on its consensus site in [3]; 1.13 ± 0.189 mean GFP / mean GFP of Zif268 on its consensus site in experiment [4]; 0.103 ± 0.004 mean GFP / mean GFP of Zif268 on its consensus site in experiment [5]; 0.997 ± 0.075 mean GFP / mean GFP of Zif268 on its consensus site in experiment [6]; 0.174 ± 0.003 mean GFP / mean GFP of Zif268 on its consensus site in [7].
Regarding GCGTGGGTG, in experiment [1], the binding signal is 0.878 mean GFP / mean GFP of Zif268 on its consensus site.
GAGGAGAAG: the binding signal in experiment [2] is 0.873 ± 0.063 mean GFP / mean GFP of Zif268 on its consensus site; in experiment [4], 0.103 ± 0.007 mean GFP / mean GFP of Zif268 on its consensus site; in experiment [8] it was 0.986 ± 0.121 mean GFP / mean GFP of Zif268 on its consensus site; in [6], 0.149 ± 0.009 mean GFP / mean GFP of Zif268 on its consensus site.
As for GAGCACAAG, the binding signal in [9] was 0.498 ± 0.055 mean GFP / mean GFP of Zif268 on its consensus site; in experiment [5] it was 0.225 ± 0.031 mean GFP / mean GFP of Zif268 on its consensus site; in [10] it was 0.472 ± 0.086 mean GFP / mean GFP of Zif268 on its consensus site; in experiment [7], 0.219 ± 0.008 mean GFP / mean GFP of Zif268 on its consensus site.
Consider GCGTGGGGG, for which, in experiment [1], the binding signal is 0.059 mean GFP / mean GFP of Zif268 on its consensus site.
With GAGCAAAAG, the binding signal in [11] is 0.251 ± 0.044 mean GFP / mean GFP of Zif268 on its consensus site; in experiment [6] it was 0.138 ± 0.011 mean GFP / mean GFP of Zif268 on its consensus site; in experiment [7], 0.463 ± 0.041 mean GFP / mean GFP of Zif268 on its consensus site.
In the case of GCGTGGGCG, in experiment [1], the binding signal was 1 mean GFP / mean GFP of Zif268 on its consensus site.
With GAGAAGAAG, the figures for the binding signal in experiment [4] and in experiment [6] were 0.437 ± 0.032 mean GFP / mean GFP of Zif268 on its consensus site and 0.587 ± 0.052 mean GFP / mean GFP of Zif268 on its consensus site, respectively.
As for GAGCATAAG, the binding signal was 0.344 ± 0.012 mean GFP / mean GFP of Zif268 on its consensus site in [4], 0.875 ± 0.05 mean GFP / mean GFP of Zif268 on its consensus site in experiment [5], 0.264 ± 0.005 mean GFP / mean GFP of Zif268 on its consensus site in experiment [6] and 0.226 ± 0.01 mean GFP / mean GFP of Zif268 on its consensus site in experiment [7].
